Data on 60 compounds can be found in PubChem BioAssay AID1892 (NMMLSC, 2009).

Structures are written as SMILES. Among all 5,900 compounds or so, about 140 (2.4%) were called active. Cut-off read from the data, not from the text of the source: active = binding response below about 16% or above about 210%; inactive = in between. Many of the other results were omitted from the sample, so actives are more common in it than they were.

The assay concerns the target Mitogen-activated protein kinase kinase kinase 2 (Homo sapiens) (UniProt Q9Y2U5). Kind of assay: modulators of MEK5 binding to wildtype MEKK2, confirmation, biochemical, single concentration, multiplex bead flow cytometry (AID 1892). The conditions noted are these: Alexa488-MEK5 binding to MEKK2 WT, at 10 µM, actives lie on both sides. Background: A flow cytometer gives signals particle by particle.
As for `CC(=O)Nc1ccc(N2CCOCC2)c(C(=O)Nc2cccc(C)c2)c1`, the binding response (% of control) was 102% (inactive).

In the case of `CN(C)CCCNC(=S)N1CCN(c2nc(-c3ccccc3)cs2)CC1`, the binding response (% of control) was 108% (inactive).

Turning to `N=c1c2c(-c3ccccc3)c(-c3ccccc3)n(Cc3ccccc3)c2ncn1CCCO`, the binding response (% of control) is 134% (inactive).

With `COc1cccc(Nc2ncccc2C(=O)O)c1`, the binding response (% of control) is 97% (inactive).

For the compound `Cc1cn(COC/C=C/c2ccccc2)c(=O)[nH]c1=O`, the binding response (% of control) was 103% (inactive).

For `O=C(Cc1cccs1)N/N=C/c1ccc(OCc2ccccc2)cc1`, the binding response (% of control) is 101% (inactive).

As for `CCc1ccc(-c2nn(-c3ccccc3)cc2CSC(=N)N)cc1`, the binding response (% of control) is 210% (active).

For the compound `Cc1c(C#N)c2ncn(CC#N)c(=O)c2n1-c1ccccc1`, the binding response (% of control) is 99% (inactive).

As for `CCN(CC)CCCNC(=O)c1ccc2c(=O)n(Cc3ccc4c(c3)OCO4)c(=S)[nH]c2c1`, the binding response (% of control) is 128% (inactive).

In the case of `CCCn1c(=N)n(CC(=O)c2ccc(Cl)c(Cl)c2)c2ccccc21`, the binding response (% of control) is 144% (inactive).

In the case of `CCN1CCN(CCNC(=O)c2ccc(/C=C3/Sc4ccccc4N(Cc4cccc(C)c4)C3=O)cc2)CC1`, the binding response (% of control) was 236% (active).

Turning to `O=C(NCCCN1CCCCCC1)C1CC(=O)N(C2CCCC2)C1` (stereo not given), the binding response (% of control) is 1% [inhibitor] (active).

Turning to `CCOC(=O)/C(C#N)=C/c1ccc(OCC(=O)Nc2ccccc2)c(OC)c1`, the binding response (% of control) was 103% (inactive).

Regarding `CCC(C)OC(=O)C(C)Oc1ccc(-c2ccccc2)cc1` (stereo not given), the binding response (% of control) was 106% (inactive).

Regarding `CCN(CC)CCOc1ccc2c(c1)C(=NNC(=O)c1ccccn1)c1cc(OCCN(CC)CC)ccc1-2`, the binding response (% of control) is 210% (active).

`CCCCNC(=O)N1CCCC(N(C)CCc2ccc(OC)c(OC)c2)C1` (stereo not given): the binding response (% of control) is 103% (inactive).

Consider `CCOC(=O)c1c(NC(=O)c2ccc(S(=O)(=O)N(C)CC3CCCO3)cc2)sc2c1CC(C)(C)NC2(C)C` (stereo not given), for which the binding response (% of control) was 121% (inactive).

For the compound `COc1cc(-c2nnc(Cn3cc(C(F)(F)F)ccc3=O)o2)cc(OC)c1OC`, the binding response (% of control) is 103% (inactive).

In the case of `CN(CC(=O)Nc1cccc(F)c1)CC(=O)Nc1cccc([N+](=O)[O-])c1`, the binding response (% of control) was 99% (inactive).

With `C=C(C)C1CC=C(C)/C(=N\NC(=O)CNc2ccccc2OC)C1` (stereo not given), the binding response (% of control) was 107% (inactive).

As to `CCOc1ccc(NC(=O)Nc2cc(C)ccc2OC)cc1`, the binding response (% of control) is 106% (inactive).

Regarding `Cc1ccc(C(=O)NC(=S)Nc2ccc3[nH]c(=O)[nH]c3c2)cc1C`, the binding response (% of control) is 101% (inactive).

Take `Cc1noc(C)c1S(=O)(=O)N(C)Cc1ccccc1`: the binding response (% of control) was 105% (inactive).

As to `COc1cc(-c2nc(-c3ccncc3)no2)cc(OC)c1OC`, the binding response (% of control) was 104% (inactive).

As for `CC(C)c1ccc(C(=O)NCCCc2ccccc2)cc1`, the binding response (% of control) is 94% (inactive).

Regarding `CCN1CCN(c2ccc(S(=O)(=O)N3CCCCC3)cc2NC(=O)Cc2c(Cl)cccc2Cl)CC1`, the binding response (% of control) is 125% (inactive).

Turning to `CCCCN1C(=O)/C(=C(/C#N)C(N)=O)c2ccccc21`, the binding response (% of control) is 102% (inactive).

Regarding `CN1C(=O)/C(=C\c2ccc(-c3ccccc3)o2)SC1=S`, the binding response (% of control) is 23% (inactive).

As to `C=CCN1C=C2C(=O)C(C)(OC(=O)CCc3ccccc3)C(=O)C=C2C=C1c1ccc(C#N)cc1` (stereo not given), the binding response (% of control) was 98% (inactive).

Take `O=C(O)c1cc(Cl)c(Cl)cc1C(=O)Nc1cccc2ncccc12`: the binding response (% of control) was 99% (inactive).

As for `COc1cccc(C2CC(c3ccccc3)=NN2S(=O)(=O)c2ccccc2)c1OC` (stereo not given), the binding response (% of control) is 98% (inactive).

For `C#CCOCCOCCOCCNc1nc(N2CCN(C(=O)C([C@@H](C)CC)n3cc(C(N)COC(=O)C(F)(F)F)nn3)CC2)nc(N2CCN(C(=O)[C@H](CCCCN)n3cc(C(N)CC(C)C)nn3)CC2)n1` (stereo not given in full), the binding response (% of control) was 191% (inactive).

As to `CCCc1nnc(SCC(=O)N2C(C)CCCC2C)n1CC` (stereo not given), the binding response (% of control) was 110% (inactive).

As for `O=C(OCC1O[C@@H](OC(=O)c2cc(O)c(O)c(O)c2)[C@@H](OC(=O)c2cc(O)c(O)c(O)c2)[C@@H](OC(=O)c2cc(O)c(O)c(O)c2)[C@@H]1OC(=O)c1cc(O)c(O)c(O)c1)c1cc(O)c(O)c(O)c1` (stereo not given in full), the binding response (% of control) was -1% [inhibitor] (active).

`O=C(CN1C(=O)c2cccnc2Oc2ccc(Cl)cc21)Nc1ccc(F)cc1`: the binding response (% of control) was 99% (inactive).

Regarding `CCCCOC(=O)c1ccc(N2C(=O)CC(N3CCN(C/C=C/c4ccccc4)CC3)C2=O)cc1` (stereo not given), the binding response (% of control) was 124% (inactive).

Regarding `CC(C)C(=O)N1c2ccccc2NC2=C(C(=O)CCC2)C1c1ccc(N(C)C)cc1` (stereo not given), the binding response (% of control) was 116% (inactive).

`CCCCCCCCCCOC(=O)Cn1c(COc2ccc(C)cc2)[n+](C)c2ccccc21`: the binding response (% of control) was 217% (active).

Turning to `CCc1ccc2nc(Nc3ncc(C(C)=O)c(C)n3)nc(C)c2c1`, the binding response (% of control) was 103% (inactive).

On to `O=C(/C=C/Nc1ccccc1)c1cnc(-c2ccccc2)s1`, for which the binding response (% of control) was 107% (inactive).

As for `O=C(O)/C(=C/c1cccnc1)NC(=O)c1ccccc1`, the binding response (% of control) is 103% (inactive).

As for `O=C(O)c1cccnc1NC1CCCC1`, the binding response (% of control) was 109% (inactive).

In the case of `Cc1cccc(CSc2nnc(C)c(=O)n2N)c1`, the binding response (% of control) is 100% (inactive).

For the compound `COCCN1C=C2C(=O)C(C)(OC(=O)C3CCCC3)C(=O)C=C2C=C1c1ccsc1` (stereo not given), the binding response (% of control) is 96% (inactive).

For `COc1cc(C)nc(N2CCCC(C(=O)NCC(C)C)C2)n1` (stereo not given), the binding response (% of control) was 97% (inactive).

In the case of `CN(Cc1ccccc1)CC(O)COc1ccc(CNCc2cc3ccccc3s2)cc1` (stereo not given), the binding response (% of control) is 129% (inactive).

With `C[N+](C)(C)CCNC(=O)c1c(O)c2c([nH]c1=O)CCCC2`, the binding response (% of control) was 101% (inactive).

Consider `N=C1/C(=C/c2cccn2-c2cccc([N+](=O)[O-])c2)C(=O)N=C2SC=CN12`, for which the binding response (% of control) is 99% (inactive).

Turning to `O=C(Nc1ccc(Cl)cn1)c1cnn2cccnc12`, the binding response (% of control) is 108% (inactive).

`O=C(CC1SCCNC1=O)Nc1ccc(Cl)c(Cl)c1` (stereo not given): the binding response (% of control) is 104% (inactive).

Regarding `C/C(=N\NC(=O)CNC(=O)C(c1ccccc1)c1ccccc1)c1ccc(C)cc1`, the binding response (% of control) was 106% (inactive).

Regarding `CCOC(=O)c1cc2occc2n1CC(=O)N1CCN(C(=O)c2ccco2)CC1`, the binding response (% of control) is 92% (inactive).

For the compound `CCc1nnc(NC(=O)c2sc3nc(C)cc(COC)c3c2N)s1`, the binding response (% of control) was 107% (inactive).

Consider `Cc1nc2cc(S(=O)(=O)C(F)(F)F)ccc2s1`, for which the binding response (% of control) is 106% (inactive).

As for `CCOC(=O)Cc1csc(NC(=O)CSc2nc(C)cc(=O)[nH]2)n1`, the binding response (% of control) is 92% (inactive).

As for `COc1ccccc1N1CCN(CCCCOc2ccc(F)cc2)CC1`, the binding response (% of control) is 109% (inactive).

`CCOC(=O)N1CCN(CC(=O)n2c(C)c(C)c3ccccc32)CC1`: the binding response (% of control) was 93% (inactive).

In the case of `N=C(N)SCc1cccc2ccccc12`, the binding response (% of control) is 105% (inactive).

On to `Cc1ccc(CNC(=O)Cn2c(=O)c3sccc3n(Cc3cccc([N+](=O)[O-])c3)c2=O)cc1`, for which the binding response (% of control) is 103% (inactive).

Turning to `COCC(C)NC(=O)COc1nncc2ccccc12` (stereo not given), the binding response (% of control) was 96% (inactive).
